The values below come from PubChem BioAssay (Tox21).

Test [1] in a line: cAMP Responsive Elements (CRE) small molecule antagonists, cell-based qHTS assay: qHTS cell viability counter screen (AID 2060913). Note: nearly all actives have a fitted effect of over 40% in size. The gist of the method: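 Cytotoxicity read in the same wells as the CRE-bla HEK293T antagonist assay: after 3 h compound with 0.25 uM NKH477 final and 2 h beta-lactamase substrate, CellTiter-Glo luminescence measured.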
In general terms: In qHTS, concentration-response curves come from the screen itself.

The nature of test [2]: cAMP Responsive Elements (CRE) small molecule agonists, cell-based qHTS assay: qHTS cell viability counter screen (AID 2060914). Note: nearly all actives have a fitted effect of over 50% in size. The gist of the method:
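CRE-bla HEK 293T cells, plated 18 h at 37 °C, were exposed to compounds for 3 h at 37 °C/5% CO2. Viability was then measured in the same wells by CellTiter-Glo luminescence after 30 min at room temperature.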

Results filed as inconclusive are left out. Values without a mark were called inactive. Activity calls are given as the source filed them. Calls come from the whole dose curve; as a rule, active = well fitted cell-killing curve with a large enough effect in the repeat runs; inconclusive = weak or mixed curves, or effect the other way; inactive = flat fitted curve, though single readings scatter.
% is set by controls: 0 for no effect and ±100 for the full control effect.

`CCOC=C(C(=O)OCC)C(=O)OCC`: the Potency entry in test [1] and in test [2] was “inactive” throughout.
In the case of `COC(=O)C1CC(=O)C(C(=O)OC)CC1=O` (configuration not stated), the viability change, negative = cytotoxic in test [1] is 18.8% [at 8.39 µM]. Moreover, the activity change, negative = cytotoxicity in test [2] is -4.18% [at 8.39 µM].
Take `c1ccc2c(c1)[nH]c1ccccc12`: the Potency entry in test [1] and in test [2] was “inactive” in each case.
Turning to `CO[C@]12C[C@@H](COC(=O)c3cncc(Br)c3)CN(C)[C@@H]1Cc1cn(C)c3cccc2c13`, the Potency entry in test [1] and in test [2] was “inactive” in each case.
For the compound `N=C(N)N`, the Potency result in test [1] and in test [2] was “inactive” throughout.
Regarding `S=c1nccc[nH]1`, the Potency entry in test [1] and in test [2] was “inactive” in each case.
Consider `CC(=O)OCC[N+](C)(C)C`, for which the Potency result in test [1] and in test [2] was “inactive” each time.
On to `CCCCCCCCCC`, for which the Potency result in test [1] and in test [2] was “inactive” each time.
For the compound `C[C@@H]1CC[C@@]2(OC1)O[C@H]1C[C@H]3[C@@H]4CC[C@H]5C[C@@H](O)CC[C@]5(C)[C@H]4CC(=O)[C@]3(C)[C@H]1[C@@H]2C`, in test [1], the viability change, negative = cytotoxic was 0.912% [at 8.39 µM]. Further, the activity change, negative = cytotoxicity in test [2] is -1.47% [at 8.39 µM].
With `CCCOC(=O)c1ccc(N)cc1`, the Potency entry in test [1] and in test [2] was “inactive” in each case.
Consider `COc1cc(C(=O)N2CCOCC2)cc(OC)c1OC`, for which the Potency entry in test [1] and in test [2] was “inactive” throughout.
Consider `COc1cc(C(C)(C)C)c(O)c(C(C)(C)C)c1`, for which the Potency result in test [1] and in test [2] was “inactive” throughout.
With `N[C@@H](Cc1cc(I)c(O)c(I)c1)C(=O)O`, the Potency result in test [1] and in test [2] was “inactive” each time.
Regarding `CCN1CCCC1CNC(=O)c1cc(S(=O)(=O)CC)c(N)cc1OC` (configuration not stated), the Potency entry in test [1] and in test [2] was “inactive” in each case.
For `CC1=CC[C@@H]2C[C@H]1C2(C)C`, the viability change, negative = cytotoxic in test [1] was -0.978% [at 18.9 µM]. In addition, in test [2], the activity change, negative = cytotoxicity is -0.0766% [at 18.9 µM].
With `O=C1c2c(O)ccc(O)c2C(=O)c2c(NCCNCCO)ccc(NCCNCCO)c21`, the Potency entry in test [1] and in test [2] was “inactive” each time.
